Experiment [1] has as its target Retinoic acid receptor RXR-alpha (Homo sapiens) (UniProt P19793). Description: ATG_RXRa_TRANS: Attagene TRANS-FACTORIAL HepG2 Assay for human Retinoid X Receptor alpha (RXRa) (AID 2283012; active means hit-call score of the fitted dose curve at least 0.9, where 1 is the maximum). In a few lines:
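Chimeric NR-GAL4 trans-activation in HepG2, 24 h treatment; reporter transcripts quantified by fluorescence on capillary electrophoresis, analysed for upward change from DMSO.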

Experiment [2] deals with human Retinoid X Receptor beta (RXRb), RXRB (gene 6257) (UniProt P28702). As to the kind of experiment: ATG_RXRb_TRANS: Attagene TRANS-FACTORIAL HepG2 Assay for human Retinoid X Receptor beta (RXRb) (AID 2283013; active means hit-call score of the fitted dose curve at least 0.9, where 1 is the maximum). In a few lines: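 After a 24 h incubation with test chemical, transfected HepG2 cells carrying NR-Gal4 fusions and GAL4-UAS reporter transcription units yield RNA whose reporter cDNA is FAM-labelled, HpaI-cut and sized by capillary electrophoresis; increases over DMSO are scored.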

For experiment [3], the target named is human Thyroid Receptor alpha (THRa1), THRA (gene 7067) (UniProt P10827). As to the kind of experiment: ATG_THRa1_TRANS: Attagene TRANS-FACTORIAL HepG2 Assay for human Thyroid Receptor alpha (THRa1) (AID 2283014; active means hit-call score of the fitted dose curve at least 0.9, where 1 is the maximum). In a few lines:
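Transient HepG2 transfection, NR-Gal4 chimera driving GAL4-UAS reporters; 24 h compound exposure; total RNA, oligo(dT) RT, PCR, fluorescent primer extension, capillary electrophoresis. Upward direction vs DMSO control.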

Read-out in experiment [4]: E-selectin (Homo sapiens) (UniProt P16581)
Description: BSK_3C_Eselectin: BioMAP Diversity Plus: 3C Assay for Eselectin Biomarker Activity (AID 2283015).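 On outcome: cell surface E-selectin protein quantified by ELISA 24 h after dosing.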 As to conditions: primary human endothelial cells (HUVEC); actives raise or lower the signal. An outline of the steps: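 HUVEC, 3C stimulation; compound exposure 24 h; E-selectin by ELISA; gain- or loss-of-signal fitted bidirectionally vs DMSO baseline.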

Read-out in experiment [5]: Interleukin-1 alpha (IL1a), IL1A (gene 3552)
Description: BSK_BE3C_IL1a: BioMAP Diversity Plus: BE3C Assay for Interleukin-1 alpha (IL1a) Biomarker Activity (AID 2283016). As to conditions: primary human bronchial epithelial cells; actives raise or lower the signal. An outline of the steps:
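Measured in human lung primary bronchial epithelial cells: IL-1a by ELISA at 24 h after dosing, with bidirectional fitting against DMSO.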

Read-out in experiment [6]: Monocyte Chemoattractant Protein-1 (MCP1), CCL2 (gene 6347)
As to the kind of experiment: BSK_3C_MCP1: BioMAP Diversity Plus: 3C Assay for Monocyte Chemoattractant Protein-1 (MCP1) Biomarker Activity (AID 2283017). Conditions: primary human endothelial cells (HUVEC); actives raise or lower the signal. An outline of the steps: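 HUVEC, 3C system; 24 h chemical exposure; MCP-1 by ELISA; bidirectional curve fit vs DMSO baseline.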

Read-out in experiment [7]: Monocyte Chemoattractant Protein-1 (MCP1), CCL2 (gene 6347)
As to the kind of experiment: BSK_4H_MCP1: BioMAP Diversity Plus: 4H Assay for Monocyte Chemoattractant Protein-1 (MCP1) Biomarker Activity (AID 2283018). Conditions: primary human endothelial cells (HUVEC); actives raise or lower the signal. An outline of the steps: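 Primary human umbilical vein endothelium is exposed to chemical for 24 h before MCP-1 is assayed by ELISA. Concentration-response fitted bidirectionally relative to DMSO.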

Read-out in experiment [8]: Human Leukocyte Antigen - DR isotype (HLADR), HLA-DRA (gene 3122)
As to the kind of experiment: BSK_3C_HLADR: BioMAP Diversity Plus: 3C Assay for Human Leukocyte Antigen - DR isotype (HLADR) Biomarker Activity (AID 2283019).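 On outcome: ELISA of cell-surface HLA-DR on HUVEC 24 h after dosing.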 As to conditions: primary human endothelial cells (HUVEC); actives raise or lower the signal. In a few lines:
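HUVEC, 3C stimulation, 24 h post-dose; HLA-DR by ELISA; bidirectional curve fit vs DMSO baseline; gain or loss of signal scored.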

Read-out in experiment [9]: Interleukin-8 (IL8), CXCL8 (gene 3576)
Description: BSK_3C_IL8: BioMAP Diversity Plus: 3C Assay for Interleukin-8 (IL8) Biomarker Activity (AID 2283020). As to conditions: primary human endothelial cells (HUVEC); actives raise or lower the signal. An outline of the steps: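 Using DMSO-treated wells as the baseline, bidirectional curve fitting was applied to ELISA-measured IL-8 from human umbilical vein endothelial cultures sampled 24 h after compound addition.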

Read-out in experiment [10]: Monokine induced gamma interferon (MIG), CXCL9 (gene 4283)
Description: BSK_3C_MIG: BioMAP Diversity Plus: 3C Assay for Monokine induced gamma interferon (MIG) Biomarker Activity (AID 2283021).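 On AC50: MIG protein level measured by immunoassay in the treated endothelial cultures.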 As to conditions: primary human endothelial cells (HUVEC); actives raise or lower the signal. An outline of the steps:
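ELISA-measured MIG in dosed HUVEC 3C cultures at 24 h, analysed by bidirectional fitting with DMSO defining baseline activity.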

Results filed as inconclusive are left out. Activity calls are given as the source filed them. How the source made its calls, unless noted: active means hit-call score of the fitted dose curve at least 0.9, where 1 is the maximum; inactive means score below 0.9.

Chain of human Thyroid Receptor alpha (THRa1), THRA (gene 7067) (P10827 whole entry, looked up, the tested form may be a part): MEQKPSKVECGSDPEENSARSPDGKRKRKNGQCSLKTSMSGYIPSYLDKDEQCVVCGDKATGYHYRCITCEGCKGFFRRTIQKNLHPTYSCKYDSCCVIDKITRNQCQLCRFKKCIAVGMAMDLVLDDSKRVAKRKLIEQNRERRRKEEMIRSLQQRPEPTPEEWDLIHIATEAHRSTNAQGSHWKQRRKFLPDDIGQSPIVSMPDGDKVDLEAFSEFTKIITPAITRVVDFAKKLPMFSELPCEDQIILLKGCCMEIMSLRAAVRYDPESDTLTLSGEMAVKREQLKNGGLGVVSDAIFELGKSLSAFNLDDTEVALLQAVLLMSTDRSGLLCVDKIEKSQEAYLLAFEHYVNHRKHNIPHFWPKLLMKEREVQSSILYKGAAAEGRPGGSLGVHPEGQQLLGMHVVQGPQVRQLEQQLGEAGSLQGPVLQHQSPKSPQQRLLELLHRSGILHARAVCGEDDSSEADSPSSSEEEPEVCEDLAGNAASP
Chain of Retinoic acid receptor RXR-alpha (Homo sapiens) (P19793 whole entry, looked up, the tested form may be a part): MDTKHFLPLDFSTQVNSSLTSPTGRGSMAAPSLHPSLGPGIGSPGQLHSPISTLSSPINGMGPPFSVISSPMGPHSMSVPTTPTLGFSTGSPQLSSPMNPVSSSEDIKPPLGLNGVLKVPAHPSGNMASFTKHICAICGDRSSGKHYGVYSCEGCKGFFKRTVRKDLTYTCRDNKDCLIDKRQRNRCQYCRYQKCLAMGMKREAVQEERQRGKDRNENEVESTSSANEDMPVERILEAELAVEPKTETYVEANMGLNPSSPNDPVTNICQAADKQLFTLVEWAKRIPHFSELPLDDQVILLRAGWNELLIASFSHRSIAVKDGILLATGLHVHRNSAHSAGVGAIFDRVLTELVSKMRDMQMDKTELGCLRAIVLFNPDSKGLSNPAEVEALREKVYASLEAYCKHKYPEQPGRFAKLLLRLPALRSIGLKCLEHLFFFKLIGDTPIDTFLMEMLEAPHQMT
Chain of human Retinoid X Receptor beta (RXRb), RXRB (gene 6257) (P28702 whole entry, looked up, the tested form may be a part): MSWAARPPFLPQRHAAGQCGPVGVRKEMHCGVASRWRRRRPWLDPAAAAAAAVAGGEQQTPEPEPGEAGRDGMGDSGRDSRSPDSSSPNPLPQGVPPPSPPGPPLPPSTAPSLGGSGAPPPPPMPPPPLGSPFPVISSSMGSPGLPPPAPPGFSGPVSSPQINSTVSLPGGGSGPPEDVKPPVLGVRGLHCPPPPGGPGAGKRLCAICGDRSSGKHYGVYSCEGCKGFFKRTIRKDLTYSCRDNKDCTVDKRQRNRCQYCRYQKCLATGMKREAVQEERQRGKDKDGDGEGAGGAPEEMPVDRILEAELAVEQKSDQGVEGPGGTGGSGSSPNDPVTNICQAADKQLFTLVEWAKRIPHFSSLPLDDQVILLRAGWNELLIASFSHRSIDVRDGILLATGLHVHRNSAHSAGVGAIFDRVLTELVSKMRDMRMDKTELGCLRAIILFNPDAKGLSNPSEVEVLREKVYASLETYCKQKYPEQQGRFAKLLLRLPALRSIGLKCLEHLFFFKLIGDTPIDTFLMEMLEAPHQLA
Chain of E-selectin (Homo sapiens) (P16581 whole entry, looked up): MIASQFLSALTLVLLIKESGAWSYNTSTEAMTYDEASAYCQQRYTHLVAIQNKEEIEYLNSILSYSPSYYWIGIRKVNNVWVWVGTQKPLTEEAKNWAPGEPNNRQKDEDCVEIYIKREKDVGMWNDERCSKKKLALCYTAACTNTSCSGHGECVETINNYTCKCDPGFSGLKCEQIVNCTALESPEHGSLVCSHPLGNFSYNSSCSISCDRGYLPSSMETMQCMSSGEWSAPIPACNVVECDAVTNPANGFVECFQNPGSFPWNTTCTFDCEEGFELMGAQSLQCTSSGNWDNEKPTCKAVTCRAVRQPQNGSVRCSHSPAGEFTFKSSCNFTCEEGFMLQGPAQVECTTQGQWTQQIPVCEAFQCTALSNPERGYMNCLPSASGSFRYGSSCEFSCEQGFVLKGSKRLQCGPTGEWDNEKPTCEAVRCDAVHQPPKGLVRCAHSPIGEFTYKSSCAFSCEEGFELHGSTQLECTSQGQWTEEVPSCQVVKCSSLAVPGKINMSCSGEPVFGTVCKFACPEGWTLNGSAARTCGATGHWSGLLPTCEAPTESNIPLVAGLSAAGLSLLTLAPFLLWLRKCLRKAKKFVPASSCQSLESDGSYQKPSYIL

Regarding `CC(C)CCCCCCCCCCCCCCC(=O)O`, the call in experiment [1] and in experiment [3] was inactive. In addition, the AC50 (as a rule, the concentration at which the activity in the assay is half-maximal) in experiment [2] is 11.4 µM (active).

With `Nc1c(Cl)cc(Cl)cc1[N+](=O)[O-]`, the compound was classed as inactive in experiment [1], in experiment [2] and in experiment [3].

Take `Oc1c(Cl)cc(Cl)c(Cl)c1Cc1c(O)c(Cl)cc(Cl)c1Cl`: the call in experiment [1] was inactive. Also, the half-maximal activity concentration (AC50) in experiment [2] was 12.7 µM (active); in experiment [3], 0.657 µM (active); in experiment [4] it was 13 µM (active); in experiment [5], 2.02 µM (active); in [6], 32.6 µM (active); in experiment [7], 1.31 µM (active). Besides, the AC50 was 2.48 µM (active) in experiment [8], 28.2 µM (active) in experiment [9] and 31.1 µM (active) in experiment [10].

As for `CCCC(=O)C(CC)Sc1ccoc1C` (stereo not given), the outcome in experiment [1] and in experiment [3] was inactive. In addition, the AC50 in experiment [2] was 46.1 µM (active).

In the case of `COc1ccc(CCC(C)=O)cc1`, the compound was called inactive in experiment [1], in experiment [2] and in [3].

In the case of `COc1ccc(CCO)cc1`, the result in experiment [1], in [2] and in experiment [3] was inactive.

Regarding `C=CC(=O)OCCCC`, the call in experiment [1], in experiment [2] and in experiment [3] was inactive.

For `CCCCOC(=O)CCCCCCCC(=O)OCCCC`, the outcome in experiment [1], in experiment [2], in experiment [3], in experiment [4], in [5] and in experiment [6] was inactive. Further, the outcome in experiment [7], in experiment [8], in experiment [9] and in [10] was inactive.

On to `O=C1OC(=O)c2c(Cl)c(Cl)c(Cl)c(Cl)c21`, for which the outcome in experiment [1], in experiment [2] and in experiment [3] was inactive.

For `C=CCCC(=O)/C=C/C1C(C)=CCCC1(C)C` (stereo not given), the compound was called inactive in experiment [1] and in experiment [3]. For the same compound, the concentration at half-maximal activity (AC50) in experiment [2] is 25.2 µM (active).

With `COC(=O)Nc1ccc(Cl)c(Cl)c1`, the compound was called inactive in experiment [1] and in experiment [3]. Besides, in experiment [2], the AC50 was 45.1 µM (active).

On to `CCC(C)=O`, for which the compound was classed as inactive in experiment [3].

On to `CCOC(=O)[C@@H](C)Oc1ccc(Oc2nc3ccc(Cl)cc3o2)cc1`, for which the result in experiment [2] and in experiment [3] was inactive.

Consider `O=Cc1ccccc1S(=O)(=O)O`, for which the compound was classed as inactive in experiment [3].

Take `Cc1cc(S(=O)(=O)O)ccc1N=Nc1c(O)ccc2ccccc12`: the compound was called inactive in [2] and in [3].

For `CS(=O)(=O)OCCCCOS(C)(=O)=O`, the compound was called inactive in experiment [2], in [4], in [5], in [6], in experiment [7] and in experiment [8]. The result in experiment [9] and in experiment [10] was inactive.

Take `CCCCCCCCCCCCCCCC(=O)OC/C=C(C)/C=C/C=C(C)/C=C/C1=C(C)CCCC1(C)C`: the result in experiment [2], in experiment [5] and in [10] was inactive. Moreover, the concentration at half-maximal activity (AC50) in [4] is 14.3 µM (active); in [6] it was 3.97 µM (active); in experiment [8], 20 µM (active); in experiment [9] it was 1.13 µM (active).

Take `CC(=O)C1(C)CC2=C(CCCC2(C)C)CC1C` (stereo not given): the AC50 is 36.1 µM (active) in experiment [2]; 20 µM (active) in experiment [5]; 11 µM (active) in [6]; 10.4 µM (active) in [7]; 10.4 µM (active) in [8]; 5.52 µM (active) in [9]. For the same compound, the AC50 in [10] was 20 µM (active).

For `Cc1cccc(Nc2ccccc2)c1`, in experiment [2], the half-maximal activity concentration (AC50) is 28 µM (active). In addition, in [3], the call was inactive.

For `CC(O)C1CCCCC1` (stereo not given), the result in [3] was inactive.

Take `CC(C)c1ccccc1O`: the AC50 in experiment [2] was 75.5 µM (active). Besides, the outcome in experiment [3] was inactive.

Take `CC=Cc1ccc(OCC)c(O)c1`: the compound was classed as inactive in experiment [2], in [3], in [4], in experiment [5], in experiment [6] and in experiment [7]. Also, the outcome in experiment [8], in experiment [9] and in experiment [10] was inactive.

For `IC(I)I`, the outcome in [2], in experiment [3], in experiment [4], in [5], in experiment [6] and in experiment [7] was inactive. Further, the outcome in experiment [8], in [9] and in experiment [10] was inactive.

For `CC(C)CC(C)CC(O)CC(C)C` (stereo not given), the compound was classed as inactive in experiment [2] and in experiment [3].

For `Clc1cc(Cl)c(-c2c(Cl)c(Cl)cc(Cl)c2Cl)cc1Cl`, the call in experiment [2], in experiment [3] and in experiment [10] was inactive. The AC50 in experiment [4] is 13.8 µM (active); in experiment [5], 1.98 µM (active); in experiment [6], 16 µM (active); in experiment [7], 8.9 µM (active); in [8] it was 15.2 µM (active); in [9], 1.98 µM (active).

With `Cc1cc(CCC(=O)OCCOCCOCCOC(=O)CCc2cc(C)c(O)c(C(C)(C)C)c2)cc(C(C)(C)C)c1O`, the compound was classed as inactive in [2], in [3], in experiment [4], in [5] and in [10]. Also, the AC50 was 17.8 µM (active) in [6], 17.8 µM (active) in experiment [7], 17.8 µM (active) in experiment [8] and 32.3 µM (active) in experiment [9].

Take `C[N+](C)(C)CCCCCC[N+](C)(C)C`: the compound was called inactive in experiment [2] and in experiment [3].

Take `CCCCC(CC)C(=O)OC(C)C` (stereo not given): the compound was classed as inactive in [2] and in experiment [3].

`CSCCC=O`: the compound was called inactive in experiment [2], in experiment [4], in experiment [5], in [6], in [7] and in [8]. The outcome in [9] and in experiment [10] was inactive.

With `COc1cc(Cl)c(OC)cc1N`, the result in experiment [2], in [4], in experiment [5], in [6], in experiment [7] and in experiment [8] was inactive. Moreover, the outcome in experiment [9] and in [10] was inactive.

With `OCCCCC(O)CO` (stereo not given), the result in experiment [3] was inactive.

Consider `CS(C)=O`, for which the compound was classed as inactive in [2] and in experiment [3].

With `CC(C)(CO)[C@@H](O)C(=O)NCCC(=O)O`, the result in experiment [2] and in experiment [3] was inactive.

Consider `OCc1cccc(Oc2ccccc2)c1`, for which, in experiment [2], the AC50 was 100 µM (active). For the same compound, in [3], the call was inactive.

Consider `CCCCC(CC)COC(=O)c1ccc(O)cc1` (stereo not given), for which the AC50 in experiment [2] is 33.4 µM (active). In experiment [3], the compound was classed as inactive.

For `CCCCCCCCC=CCCCCCCCC1=NCCN1CCO`, the call in [2] and in experiment [3] was inactive.

On to `CCN(CCN)c1cccc(C)c1`, for which the result in [2] and in [3] was inactive.

For the compound `CC(=O)Nc1ccc(C(=O)CCl)cc1`, the compound was classed as inactive in experiment [2] and in [3]. Besides, the AC50 is 7.26 µM (active) in experiment [4]; 14.9 µM (active) in experiment [5]; 11.2 µM (active) in experiment [6]; 9.64 µM (active) in experiment [7]; 5.06 µM (active) in experiment [8]; 20 µM (active) in experiment [9]. Further, the half-maximal activity concentration (AC50) in [10] was 10.9 µM (active).

The values above are taken from PubChem BioAssay (EPA / NIEHS).
